Measured values taken from PubChem BioAssay (NCI).
This is part of a sample that, as a whole, favours compounds with a hit. Of some 79,000 tested, about 15% had one in any assay. A number with no mark means an inactive call. Calls of active or inactive are those of the source. Cut-off read from the data, not from the text of the source: active = growth inhibition above about 70%; inactive = the rest.

Assays:
[1] = NCI Yeast Anticancer Drug Screen. Data for the rad50 strain (AID 155);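 note: 0% = growth of vehicle-only cultures of the same strain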; settings: S. cerevisiae rad50 strain growth inhibition, hits give high values
How it was run: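 Cells are treated with compound, grown, and their growth is then scored against vehicle-only cultures of the same repair-deficient yeast strain.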

[2] = NCI Yeast Anticancer Drug Screen. Data for the mec2-1 strain (AID 157); settings: S. cerevisiae mec2-1 strain, hits give high values
How it was run: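 Test agents were screened against the mec2-1 yeast strain, with defined DNA repair or cell cycle alteration. Growth was scored as inhibition against vehicle-only controls.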

[3] = NCI Yeast Anticancer Drug Screen. Data for the sgs1 mgt1 strain (AID 161);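 note: 0% = growth of cultures given vehicle only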; settings: S. cerevisiae sgs1 mgt1 strain, hits give high values
How it was run: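 Inhibition of yeast growth, normalised to vehicle-treated controls, is reported for a strain bearing genetic alterations in DNA damage repair.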

[4] = NCI Yeast Anticancer Drug Screen. Data for the cln2 rad14 strain (AID 165);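 note: 0% = growth equal to vehicle treated cultures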; settings: S. cerevisiae cln2 rad14 strain, hits give high values
How it was run: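 Growth of compound-exposed yeast (cln2 rad14 genotype) measured and expressed as inhibition relative to vehicle.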

[5] = NCI Yeast Anticancer Drug Screen. Data for the bub3 strain (AID 167); settings: S. cerevisiae bub3 mutant strain, hits give high values
How it was run: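 Part of a panel of yeast mutants defective in DNA damage repair or cell cycle regulation. Each strain is grown with compound, and inhibition is calculated relative to solvent-treated cultures.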

[6] = NCI Yeast Anticancer Drug Screen. Data for the mlh1 rad18 strain (AID 175); settings: S. cerevisiae mlh1 rad18 strain growth inhibition, hits give high values
How it was run: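 In this whole-cell yeast screen, a strain with altered DNA damage repair is challenged with compound, and its growth is measured against matched vehicle-treated controls.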

[7] = at 5.0 µM (retest, dose inferred, filed as 0.5)
[8] = at 50.0 µM (retest, dose inferred, filed as 5.0)

## O=[N+]([O-])c1cc(Cl)ccc1S(=O)(=O)c1ccccc1
[1]; [7]
  growth inhibition: -19%
[1]; [8]
  growth inhibition: 75% (active)
[1]; at 50.0 µM
  growth inhibition: 77.2% (active)
[2]; [7]
  growth inhibition: -31%
[2]; [8]
  growth inhibition: 30%
[2]; at 50.0 µM
  growth inhibition: 62.1%
[3]; [7]
  growth inhibition: -7%
[3]; [8]
  growth inhibition: 57%
[3]; at 50.0 µM
  growth inhibition: 78.8% (active)
[4]; [7]
  growth inhibition: 22%
[4]; [8]
  growth inhibition: 40%
[4]; at 50.0 µM
  growth inhibition: 47.5%
[5]; [7]
  growth inhibition: -13%
[5]; [8]
  growth inhibition: 79% (active)
[5]; at 50.0 µM
  growth inhibition: 76.6% (active)
[6]; [7]
  growth inhibition: -25%
[6]; [8]
  growth inhibition: 75% (active)
[6]; at 50.0 µM
  growth inhibition: 79.7% (active)

## CCCCOc1ccc(CC(O)CN2CCCCC2C)cc1 (stereo not given)
[1]; [7]
  growth inhibition: 22%
[1]; [8]
  growth inhibition: 49%
[1]; at 50.0 µM
  growth inhibition: 75.2% (active)
[2]; [7]
  growth inhibition: 21%
[2]; [8]
  growth inhibition: 51%
[2]; at 50.0 µM
  growth inhibition: 52.5%
[3]; [7]
  growth inhibition: 33%
[3]; [8]
  growth inhibition: 61%
[3]; at 50.0 µM
  growth inhibition: 78% (active)
[4]; [7]
  growth inhibition: 36%
[4]; [8]
  growth inhibition: 57%
[4]; at 50.0 µM
  growth inhibition: 73.7% (active)
[5]; [7]
  growth inhibition: 36%
[5]; [8]
  growth inhibition: 71% (active)
[5]; at 50.0 µM
  growth inhibition: 85.6% (active)
[6]; [7]
  growth inhibition: 24%
[6]; [8]
  growth inhibition: 60%
[6]; at 50.0 µM
  growth inhibition: 51%

## Clc1nc(Cl)c(Cc2ccccc2)c(Cl)n1
[1]; [7]
  growth inhibition: 43%
[1]; [8]
  growth inhibition: 97% (active)
[1]; at 50.0 µM
  growth inhibition: 91% (active)
[2]; [7]
  growth inhibition: 50%
[2]; [8]
  growth inhibition: 99% (active)
[2]; at 50.0 µM
  growth inhibition: 93.4% (active)
[3]; [7]
  growth inhibition: 38%
[3]; [8]
  growth inhibition: 100% (active)
[3]; at 50.0 µM
  growth inhibition: 90.7% (active)
[4]; [7]
  growth inhibition: 34%
[4]; [8]
  growth inhibition: 94% (active)
[4]; at 50.0 µM
  growth inhibition: 89.2% (active)
[5]; [7]
  growth inhibition: 49%
[5]; [8]
  growth inhibition: 99% (active)
[5]; at 50.0 µM
  growth inhibition: 87.2% (active)
[6]; [7]
  growth inhibition: 78% (active)
[6]; [8]
  growth inhibition: 97% (active)
[6]; at 50.0 µM
  growth inhibition: 88.5% (active)

## O=C(O)Cc1ccc2c(c1O)C(=O)c1ccccc1C2=O
[1]; [7]
  growth inhibition: 1%
[1]; [8]
  growth inhibition: 20%
[1]; at 50.0 µM
  growth inhibition: 89.3% (active)
[2]; [7]
  growth inhibition: 0%
[2]; [8]
  growth inhibition: 31%
[2]; at 50.0 µM
  growth inhibition: 67.2%
[3]; [7]
  growth inhibition: 1%
[3]; [8]
  growth inhibition: 28%
[3]; at 50.0 µM
  growth inhibition: 78.8% (active)
[4]; [7]
  growth inhibition: -2%
[4]; [8]
  growth inhibition: 7%
[4]; at 50.0 µM
  growth inhibition: 57.5%
[5]; [7]
  growth inhibition: 0%
[5]; [8]
  growth inhibition: 50%
[5]; at 50.0 µM
  growth inhibition: 65.9%
[6]; [7]
  growth inhibition: 0%
[6]; [8]
  growth inhibition: 29%
[6]; at 50.0 µM
  growth inhibition: 74.1% (active)

## FC(F)(F)c1ccc(NC(=S)SCc2ccc(Cl)cc2)cc1
[1]; [7]
  growth inhibition: 8%
[1]; [8]
  growth inhibition: 99% (active)
[1]; at 50.0 µM
  growth inhibition: 99.3% (active)
[2]; [7]
  growth inhibition: 5%
[2]; [8]
  growth inhibition: 99% (active)
[2]; at 50.0 µM
  growth inhibition: 99.7% (active)
[3]; [7]
  growth inhibition: 13%
[3]; [8]
  growth inhibition: 99% (active)
[3]; at 50.0 µM
  growth inhibition: 99.5% (active)
[4]; [7]
  growth inhibition: -3%
[4]; [8]
  growth inhibition: 98% (active)
[4]; at 50.0 µM
  growth inhibition: 99.4% (active)
[5]; [7]
  growth inhibition: 26%
[5]; [8]
  growth inhibition: 99% (active)
[5]; at 50.0 µM
  growth inhibition: 99.5% (active)
[6]; [7]
  growth inhibition: 17%
[6]; [8]
  growth inhibition: 99% (active)
[6]; at 50.0 µM
  growth inhibition: 99.5% (active)

## Cc1cc(N=Nc2ccccc2)ccc1O
[1]; [7]
  growth inhibition: -13%
[1]; [8]
  growth inhibition: 99% (active)
[1]; at 50.0 µM
  growth inhibition: 99.4% (active)
[2]; [7]
  growth inhibition: -11%
[2]; [8]
  growth inhibition: 100% (active)
[2]; at 50.0 µM
  growth inhibition: 99.5% (active)
[3]; [7]
  growth inhibition: -2%
[3]; [8]
  growth inhibition: 100% (active)
[3]; at 50.0 µM
  growth inhibition: 99.5% (active)
[4]; [7]
  growth inhibition: -31%
[4]; [8]
  growth inhibition: 99% (active)
[4]; at 50.0 µM
  growth inhibition: 99.3% (active)
[5]; [7]
  growth inhibition: 6%
[5]; [8]
  growth inhibition: 99% (active)
[5]; at 50.0 µM
  growth inhibition: 99.3% (active)
[6]; [7]
  growth inhibition: -8%
[6]; [8]
  growth inhibition: 99% (active)
[6]; at 50.0 µM
  growth inhibition: 99.3% (active)

## O=C1O/C(=C(\Cc2ccccc2)c2ccccc2)N(c2ccccc2)C1=O
[1]; [7]
  growth inhibition: 5%
[1]; [8]
  growth inhibition: 30%
[1]; at 50.0 µM
  growth inhibition: 69.2%
[2]; [7]
  growth inhibition: -6%
[2]; [8]
  growth inhibition: 23%
[2]; at 50.0 µM
  growth inhibition: 18.6%
[3]; [7]
  growth inhibition: 0%
[3]; [8]
  growth inhibition: 28%
[3]; at 50.0 µM
  growth inhibition: 22.9%
[4]; [7]
  growth inhibition: -5%
[4]; [8]
  growth inhibition: -9%
[4]; at 50.0 µM
  growth inhibition: -30.2%
[5]; [7]
  growth inhibition: 0%
[5]; [8]
  growth inhibition: 13%
[5]; at 50.0 µM
  growth inhibition: 14.9%
[6]; [7]
  growth inhibition: -6%
[6]; [8]
  growth inhibition: 21%
[6]; at 50.0 µM
  growth inhibition: 28.8%

## CC(=O)c1c(O)ccc2nc3ccccc3nc12
[1]; [7]
  growth inhibition: 11%
[1]; [8]
  growth inhibition: 87% (active)
[1]; at 50.0 µM
  growth inhibition: 94% (active)
[2]; [7]
  growth inhibition: 20%
[2]; [8]
  growth inhibition: 92% (active)
[2]; at 50.0 µM
  growth inhibition: 91.5% (active)
[3]; [7]
  growth inhibition: 14%
[3]; [8]
  growth inhibition: 89% (active)
[3]; at 50.0 µM
  growth inhibition: 82.6% (active)
[4]; [7]
  growth inhibition: 12%
[4]; [8]
  growth inhibition: 86% (active)
[4]; at 50.0 µM
  growth inhibition: 82.8% (active)
[5]; [7]
  growth inhibition: 22%
[5]; [8]
  growth inhibition: 85% (active)
[5]; at 50.0 µM
  growth inhibition: 92% (active)
[6]; [7]
  growth inhibition: 39%
[6]; [8]
  growth inhibition: 91% (active)
[6]; at 50.0 µM
  growth inhibition: 94.5% (active)

## COc1ccc(CCCCI)cc1
[1]; [7]
  growth inhibition: -4%
[1]; [8]
  growth inhibition: 95% (active)
[1]; at 50.0 µM
  growth inhibition: 94.6% (active)
[2]; [7]
  growth inhibition: -14%
[2]; [8]
  growth inhibition: 94% (active)
[2]; at 50.0 µM
  growth inhibition: 95.2% (active)
[3]; [7]
  growth inhibition: -6%
[3]; [8]
  growth inhibition: 97% (active)
[3]; at 50.0 µM
  growth inhibition: 94.2% (active)
[4]; [7]
  growth inhibition: 2%
[4]; [8]
  growth inhibition: 97% (active)
[4]; at 50.0 µM
  growth inhibition: 96.4% (active)
[5]; [7]
  growth inhibition: 0%
[5]; [8]
  growth inhibition: 96% (active)
[5]; at 50.0 µM
  growth inhibition: 97% (active)
[6]; [7]
  growth inhibition: 16%
[6]; [8]
  growth inhibition: 98% (active)
[6]; at 50.0 µM
  growth inhibition: 96.9% (active)

## CN(C)CC1CCCCCCCCCCCCC(CN(C)C)C1=O (stereo not given)
[1]; [7]
  growth inhibition: -18%
[1]; [8]
  growth inhibition: 42%
[1]; at 50.0 µM
  growth inhibition: 83.7% (active)
[2]; [7]
  growth inhibition: -6%
[2]; [8]
  growth inhibition: 22%
[2]; at 50.0 µM
  growth inhibition: 77.8% (active)
[3]; [7]
  growth inhibition: -15%
[3]; [8]
  growth inhibition: 57%
[3]; at 50.0 µM
  growth inhibition: 95.5% (active)
[4]; [7]
  growth inhibition: -23%
[4]; [8]
  growth inhibition: 20%
[4]; at 50.0 µM
  growth inhibition: 72.2% (active)
[5]; [7]
  growth inhibition: -15%
[5]; [8]
  growth inhibition: 46%
[5]; at 50.0 µM
  growth inhibition: 88% (active)
[6]; [7]
  growth inhibition: -13%
[6]; [8]
  growth inhibition: 87% (active)
[6]; at 50.0 µM
  growth inhibition: 39%
